An excerpt weighted towards active compounds, which were near 13% of everything screened.
HCV inh = HCV inhibition | Huh7.5.1 HCVcc-Cre infection, luciferase reporter, 44 h | Potency, µM (doses to about 41.8 µM), actives largely listed as inhibitors | hit rate 3.4% among 340,000 | AID 651820
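Whole-lifecycle infectious HCVcc-Cre system; cells 1,000/well, compound then virus (~0.5 moi) added 4 h after plating, 44 h culture. Luciferase read 15 sec following 15 min substrate incubation, room temp.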
HCMV antiviral = blocks human cytomegalovirus replication. HFF cells, HCMV-luciferase reporter, 72 h; active compounds read low. activity change, negative = inhibition, % at 57.5 µM. hit rate 4.5% among 410,000; in the data active means activity change below about -60%; inconclusive means no clear call, values can overlap the other calls; inactive means above about -39%
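Two-dose cell screen: HFF monolayers treated with compounds and infected with luciferase-expressing HCMV at 1 PFU/cell, 72 h at 37C, then lysed for luciferase measurement.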
Pf growth 48h = inhibits P. falciparum growth in the first generation, 48 h; hit rate 5.9% among 310,000; P. falciparum luciferase growth in erythrocytes, 48 h; Potency, µM (series often up to 28.7 µM), usual class: inhibitors
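Growth was read as firefly luciferase luminescence after a 48 h, 37 C, 5% CO2 exposure of compounds to reporter-bearing P. falciparum cultures (0.1% parasitemia, 2% hematocrit final) in Albumax-supplemented RPMI 1640.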
Pf growth 96h = P. falciparum growth inhibition at 96 hours; P. falciparum luciferase reporter growth, 96 h; Potency, µM (series often up to 28.7 µM), hits mostly inhibitors; hit rate 6.9% among 320,000; AID 504834
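P. falciparum expressing integrated firefly luciferase, in erythrocytes at 2% hematocrit, 0.05% parasitemia, incubated with compounds 96 h at 37 C, 5% CO2. Growth inhibition read as loss of luminescence; two-generation exposure targets delayed-death apicoplast inhibitors.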
Numbers stand for hits; – = inactive; ? = inconclusive; · = no result shown; [ ] = remark or other dose. Unless noted, the call rests on the fitted dose curve; in most records, active means well fitted inhibition curve with a large enough effect; inconclusive means small, poorly fitted or top-dose-only effect, or another doubt; inactive means no such curve, though single readings can be large or run the other way.

SMILES	HCV inh	HCMV antiviral	Pf growth 48h	Pf growth 96h
Cc1c(/C=C(\C#N)C(=O)Nc2cccc(Cl)c2)c2ccccc2n1Cc1ccccc1	·	–	·	·
Cc1ccc(-c2nc(CS(=O)(=O)CC(=O)N3CCN(c4cccc(C)c4C)CC3)c(C)o2)cc1	·	–	·	·
O=C(Nc1ccc(-c2nc3c(ccc4ccccc43)o2)cc1)c1ccco1	–	–	·	1.9µM
Cc1cc(N2C(=O)C(=O)/C(=C(/O)c3ccc(F)cc3)C2c2ccc(F)cc2)no1 (stereo not drawn)	–	–	–	0.828µM
NC(=O)CC(NC(=O)c1ccccc1)c1ccc(N2CCC(Cc3ccccc3)CC2)c([N+](=O)[O-])c1 (stereo not drawn)	?	-67	–	–
CC(Oc1ccccc1)C(=O)Nc1ccccc1C(=O)OCc1cc(=O)n2nc(C(C)C)sc2n1 (stereo not drawn)	·	–	·	·
Cc1nc(C(F)(F)F)ccc1C(=O)N1CCC1(C)C(=O)NS(=O)(=O)c1ccc(C(C)(C)C)cc1 (stereo not drawn)	·	-81	·	·
O=C(Nc1nc(NC(=O)c2ccco2)n(-c2ccccc2)n1)c1ccccc1	?	-100.0	?	–[5.75 µM]
CCC1=C(CC2NCCc3ccccc32)CC2c3cc(OC)c(OC)cc3CCN2C1 (stereo not drawn)	?	-100	·	·
CCOc1ccc(NC(=O)Cn2c(=O)n(CCc3ccccc3)c(=O)c3c4c(sc32)CCCC4)cc1	·	–	·	·
COC(=O)[C@@]1(Cc2ccc(OC)cc2)[C@H]2c3cc(C(=O)N4CCCC4)n(Cc4ccc(C)o4)c3C[C@H]2CN1C(=O)c1ccccc1	–[8.37 µM]	–	?	2.08µM
COc1ccccc1-c1ncn(Cc2cccc(-c3ccccc3)c2)c1-c1ccco1	·	–	·	·
CCOCCCNC(=O)c1ccc(N(C)S(=O)(=O)c2ccc(OC)cc2)cc1	–	-103	–	·
COc1cc(-c2nc3c[n+](CC(=O)c4ccccc4)ccc3n2C)cc(OC)c1OC	–	–	7.38µM	–
COc1ccc(NC(=O)Cn2c(=O)n(-c3cccc(C)c3)c(=O)c3c2c2cc(C)ccc2n3C)cc1Cl	·	–	·	·
COc1cc(/C=C/c2ccc3cccc(O)c3n2)cc(OC)c1OC	?	-94.4	?	–
Cc1ccc(-c2nnc(SCC(=O)Nc3ccc4c(c3)OCCO4)n2N)cc1	–	–	–	10.4µM
COc1ccc(-n2c(C)c([N+](=O)[O-])c3ccc(O)c(CN4CCCCC4)c32)cc1	–	-73	·	·
COc1nc(N(C)C)nc(N(C#N)CCOC(C)=O)n1	–	–	–	–
O=C(c1ccc(-c2nc3ccccc3s2)s1)N1CCOCC1	?	-71.5	–	–
CCC1CCCCN1C(=O)CSc1n[nH]c(N)n1 (stereo not drawn)	–	–	·	·
Cc1cc(Nc2cc(Cl)ccc2C)n2nc(Cc3ccccc3)nc2n1	·	–	·	·
COc1cc(/C=C/c2ccc3cccc(O)c3n2)cc(Br)c1OC	11.2µM	?	?	?
COCCN1C(=NCCCOC(C)C)N[C@@H](c2ccccc2)C(C(=O)OC)=C1C	–	–	?	–
CC1CCCN(Cc2nc3c(c(=O)n(C)c(=O)n3C)n2Cc2ccc(Cl)cc2Cl)C1 (stereo not drawn)	·	–	·	·
SMILES	HCV inh	HCMV antiviral	Pf growth 48h	Pf growth 96h
COCCN(Cc1nc(C(c2ccccc2)c2ccccc2)no1)C(C)C	–	–	–	?
CC(NC(=S)NCCc1ccccc1)C(c1cccs1)N1CCN(Cc2ccccc2)CC1 (stereo not drawn)	7.9µM	-81	?	?
CC(Oc1ccc2c(-c3ccccc3)cc(=O)oc2c1)C(=O)O (stereo not drawn)	–	–	–	–
COc1cccc(CNC(=O)C2CCN(S(=O)(=O)N3CCC(C)CC3)CC2)c1	?	?	–	13µM
COc1ccc(C2Sc3nncn3N2Cc2ccc(C#N)cc2)cc1 (stereo not drawn)	–	?	–	13.1µM
CCOc1ccc(Oc2nc(NCC(C)C)nc(NC(C)(C)C)n2)nn1	·	–	·	·
CN(C)S(=O)(=O)N1CCN(C(=O)N2CCOCC2)CC1	–	-100.6	–	·
CCOC(=O)c1c(C)n(-c2ccc(OC)cc2)c2ccc(O)c(CN(C)C)c12	?	?	?	7.4µM
CC(C)OC(=O)/C(=C\C=C\c1ccccc1)NC(=O)c1ccccc1	–	–	11.7µM	–
CC1=Nc2cc(C(=O)NC3CCCC3)ccc2Sc2ccc(Cl)cc21	·	-72	·	·
COc1ccc(C2CC(c3cccs3)=NN2C(=O)CCC(=O)O)cc1 (stereo not drawn)	–	–	–	?
CCN(CC)CCNC(=O)c1cn(-c2ccccc2)nc1-c1cccs1	–	–	·	?
CCC(C)n1c(SCC(=O)NC2CCCC2)nc2ccccc2c1=O (stereo not drawn)	–	–	12µM	?
Nc1c(C(=O)Nc2ccc(Br)cc2)sc2nc(-c3ccco3)ccc12	?	-60	–	–
CCOc1ccc(-c2csc(-c3c(N)c(C(=O)c4ccc5c(c4)OCO5)n4ccccc34)n2)cc1	·	–	·	·
COc1cccc(/C=C/C(=O)OCC(=O)Nc2ccc(S(=O)(=O)N3CCCC3)cc2)c1	–	–	–	–
COc1ccc(Cl)cc1C(=O)O/N=C(\N)c1ccncc1	22µM	–	?	?
CCC(=O)OCc1cnc(C)c2oc(=O)c(C(=O)Nc3ccccc3C(F)(F)F)cc12	·	–	·	·
COc1ccc(S(=O)(=O)NC(=O)C2(C)CCN2C(=O)c2ccc(C(F)(F)F)nc2C)cc1 (stereo not drawn)	·	–	·	·
COc1ccc(NC(=O)Cn2cc(S(=O)(=O)N3CCN(c4ccccc4F)CC3)c3ccccc3c2=O)cc1Cl	·	–	·	·
CCOc1cc(C2c3c(-c4ccccc4O)n[nH]c3C(=O)N2CCc2ccccc2)ccc1O (stereo not drawn)	·	–	·	·
CC/C(=N/Nc1ccccc1)c1cnnc(-c2ccccc2)n1	8.9µM	?	0.13µM	0.1µM
COc1ccc(OC)c(NC(=O)C2(C)CCN2C(=O)CCC2CCCC2)c1 (stereo not drawn)	·	–	·	·
CCOc1ccc(C2CC(=O)c3c([nH]c(C(=O)OCC4CCCCC4)c3C)C2)cc1 (stereo not drawn)	·	–	·	·
Fc1ccc(-c2cc(-c3nc(-c4cccc(Cl)c4)no3)[nH]n2)cc1	·	–	·	·
SMILES	HCV inh	HCMV antiviral	Pf growth 48h	Pf growth 96h
CC(C)n1c(SCC(=O)c2ccc(F)cc2)nc2c(sc3ccccc32)c1=O	·	–	·	·
C=C1CC[C@H](O)C/C1=C/C=C1\CCC[C@]2(C)[C@@H]([C@H](C)CCCC(C)(C)O)CC[C@@H]12	·	·	?	–
Nc1ccc(C(=O)N/N=C2\CCCc3c2[nH]c2ccccc32)cc1	?	–	?	?
CC(=O)Nc1ccc(Nc2cc(C)c3ccccc3n2)cc1	–	–	–	?
CCN(Cc1ccc(OC)c(F)c1)C(=O)/C=C/c1ccc(S(=O)(=O)N2CCOCC2)cc1	?	–	10µM	9.3µM
Cc1cc2c(c(/C=C/C(=O)c3ccccc3)c1)OC1(C=C2)Oc2ccccc2C(=O)N1C (stereo not drawn)	12.6µM	–	?	?

Bioassay records deposited in PubChem by National Center for Advancing Translational Sciences (NCATS).
